Assay outcomes deposited in PubChem BioAssay by National Center for Advancing Translational Sciences (NCATS).
LmPK inh = inhibitors of Leishmania mexicana pyruvate kinase. Q27686. purified LmPK, Kinase-Glo ATP luminescence, 1 h. Potency, µM (top dose mostly 57.5 µM), for the others: at the highest dose activity change, negative = inhibition, most hits filed as inhibitors. 290,000 tested, 0.37% active; also: potency is read from the fitted curve at half-maximal effect; % is scaled to controls: 0 for no effect and ±100 for the full control effect
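ATP generated from ADP (0.1 mM) and PEP (0.5 mM) by 0.1 nM LmPK over 1 h at room temperature (pH 7.2 imidazole buffer) was detected by coupled luciferase luminescence. Values were normalized to uninhibited and no-enzyme wells.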
TbPYK inhibitor = T. brucei pyruvate kinase inhibition; TbPYK enzyme, Kinase-Glo Plus ATP luminescence, 45 min; AID 624173; Potency, µM (top dose mostly 76.8 µM), inactives show at the top dose activity, negative = inhibition, actives largely listed as inhibitors; 410,000 tested, 0.12% active; also: potency is read from the fitted curve at half-maximal effect; % is scaled to controls: 0 for no effect and ±100 for the full control effect; nearly all actives have a fitted effect of over 50% in size
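In this concentration-response screen, enzyme-free wells defined baseline while DMSO plates tracked drift. Each reaction combined TbPYK, substrate, compound and 130 uM ADP for 45 min at room temperature. Kinase-Glo Plus luminescence gave the signal.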
RE007 growth inh = less growth of the S. pombe RE007 Vpr strain; 360,000 tested, 0.21% active; S. pombe RE007 Vpr strain, BacTiter-Glo ATP luminescence, 24 h; Potency, µM (series often up to 92.2 µM), inactives show top-dose activity change, negative = less growth, most hits filed as inhibitors; active = well fitted falling curve with a large enough effect; also: potency is read from the fitted curve at half-maximal effect; % is scaled to controls: 0 for no effect and ±100 for the full control effect; nearly all actives have a fitted effect of over 50% in size
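Fission yeast strain RE007, carrying one chromosomally integrated HIV-1 vpr copy, was seeded at OD 0.01 in PMG+AL medium with 23 nL pinned compound. After 24 h at 30 °C and 99% humidity, viability was read by BacTiter-Glo luminescence.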
Giardia FBPA inh = inhibitors of Giardia lamblia fructose-1,6-bisphosphate aldolase. A8B2U2. purified Giardia FBPA. Potency, µM (top dose mostly 59.6 µM), for the others: at the top dose activity, negative = inhibition, usual class: inhibitors. 290,000 tested, 0.71% active; also: potency is read from the fitted curve at half-maximal effect; % is scaled to controls: 0 for no effect and ±100 for the full control effect; nearly all actives have a fitted effect of over 55% in size
Target sequence (A8B2U2 whole entry, looked up): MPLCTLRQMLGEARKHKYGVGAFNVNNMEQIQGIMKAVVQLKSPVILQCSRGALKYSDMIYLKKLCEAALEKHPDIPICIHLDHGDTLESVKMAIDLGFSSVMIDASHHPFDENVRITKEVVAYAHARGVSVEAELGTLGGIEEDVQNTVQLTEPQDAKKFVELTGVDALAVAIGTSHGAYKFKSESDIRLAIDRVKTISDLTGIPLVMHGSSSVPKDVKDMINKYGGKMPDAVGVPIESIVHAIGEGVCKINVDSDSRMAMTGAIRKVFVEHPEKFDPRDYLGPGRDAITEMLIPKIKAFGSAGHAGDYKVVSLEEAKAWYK
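40 nM FBPA preincubated 10 min at RT with compound (up to 57.5 uM final), then substrate plus GAPDH/TPI/NAD/arsenate coupling and diaphorase/resazurin added. Fluorescence read after 20 min at RT, 525/598 nm.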
Cycloheximide cs = counter-screen for Shiga toxin inhibitors: cycloheximide protein synthesis inhibition. cell reporter, cycloheximide protein synthesis inhibition counterscreen. max response, %. 300,000 tested, 12% active. AID 2314; in the data active = max response mostly above about 13%, no sharp cut-off; inactive = mostly below about 14%; also: read at 38.3 µM for the half of the compounds with a filed dose; 0% is about no effect
Shiga toxin inh = inhibitors of Shiga toxin in Vero cells; AID 2315; Vero cells, Shiga toxin protein synthesis inhibition reporter; inhibition, % at 38.7 µM; 290,000 tested, 9.2% active; in the data active = inhibition mostly above about 28%, no sharp cut-off; inactive = mostly below about 43%; also: 0% is about no effect
Active calls of the source: *; ? = inconclusive; / = not tested or not shown; + = active, no number. Shown is part of a subset that was picked to be rich in hits. Unless noted, calls follow the shape of the dose curve; as a rule, active = well fitted curve in the direction sought with a large enough effect; inconclusive = small, poorly fitted or top-dose-only effect, or another doubt; inactive = no such curve, though single readings can be large; an effect the other way counts as inactive or inconclusive.

SMILES	LmPK inh	TbPYK inhibitor	RE007 growth inh	Giardia FBPA inh	Cycloheximide cs	Shiga toxin inh
Cc1cccc(NC(=O)/C=C/c2ccc(Cl)cc2)n1	-18%	-4%	-14%	-7%	35*	65*
Cc1cccc(N2CCN(C(=O)Cn3c(=O)c4cccn4c4ccc(F)cc43)CC2C)c1 (centres undefined)	/	0%	/	/	/	/
CCOC(=O)C1=NN(C(=O)c2cccc(Br)c2)C(O)(C(C)(C)C)C1 (centres undefined)	1%	/	/	6%	20*	74*
O=C(c1sc2ccccc2c1Cl)N1CCC2(CC1)OCCO2	5%	-1%	0%	2%	12*	17
COc1ccccc1CCNC(=O)C1(C)CC1(Cl)Cl (centres undefined)	1%	2%	35%	2%	15*	26
O=C(Nc1ccc2c(c1)OCO2)C1CC(c2ccc(Cl)cc2)=NO1 (centres undefined)	3%	2%	16%	-6%	-3	-6
O=c1[nH]c(/C=C/c2ccccc2F)nc2ccccc12	-14%	6%	-6%	9%	34*	71*
Cn1c(=O)c2c(nc(NCc3ccccc3)n2Cc2ccc(Cl)c(Cl)c2)n(C)c1=O	/	-3%	/	/	/	/
CCc1ccc2nc(NC(=O)CCCc3cccs3)sc2c1	0%	-20%	-16%	5%	33*	49*
Cc1cc2oc(=O)cc(CN3CCc4ccccc43)c2cc1Cl	3%	-5%	2%	8%	-5	-4
COc1ccccc1-c1nnc(SCc2nc3ccccc3s2)n1C	-9%	-2%	-4%	-2%	16	26
Cc1ccc(C(=O)Nc2cccc3ccccc23)o1	/	1%	-2%	/	/	/
Cn1nccc1C(=O)Nc1ccn(C23CC4CC(CC(C4)C2)C3)n1	1%	4%	-4%	6%	44*	68*
Cc1ccc(C(=O)CSc2nsc(C)c2C#N)cc1	2%	-20%	-15%	0%	30*	+
O/N=C/c1ccc(OCc2ccccc2F)c(Cl)c1	-11%	-8%	-29%	2%	52*	53*
Cc1ccc(O)c(-c2n[nH]c3c2C(c2ccc(F)cc2)N(Cc2ccco2)C3=O)c1 (centres undefined)	/	-6%	/	/	/	/
COc1ccc(NC(=O)CC2C(=O)N(c3ccc(C)cc3)C(=O)N2Cc2cccnc2)cc1 (centres undefined)	/	0%	/	/	/	/
Cc1ccc(C2=NN(S(C)(=O)=O)C(c3cccs3)C2)cc1 (centres undefined)	-24%	-9%	-28%	4%	35*	178*
O=C1C=C(NCc2ccc3c(c2)OCO3)CC(c2ccccc2)C1 (centres undefined)	-2%	1%	6%	2%	-2	-15
CCOc1ccc(N(C(=O)c2snc(C(N)=O)c2N)C(C(=O)NCC2CCCO2)c2ccc(C)o2)cc1 (centres undefined)	2%	2%	29%	-13%	18*	47*
COc1cccc(NC(=O)/C=C/c2ccco2)c1	16µM*	-16%	?	-23%	52*	140*
Clc1ccc2nc(-c3ccc4c(c3)OCO4)cn2c1	?	-7%	?	-27%	35*	76*
O=C(NCCn1ccc2ccccc21)C1CCCCC1	2%	4%	-12%	3%	18*	24*
COc1ccc(C2OCC3(COC(C)=O)C(C)C=C(C)C2C3C)cc1 (centres undefined)	/	/	/	-1%	/	/
COc1ccc2oc(=O)c(C(=O)Nc3ccccc3-c3ccccc3)cc2c1	-3%	-8%	11%	6%	-3	2
SMILES	LmPK inh	TbPYK inhibitor	RE007 growth inh	Giardia FBPA inh	Cycloheximide cs	Shiga toxin inh
O=C(NC(=S)NCCc1ccccc1)C1CCCCC1	1%	-5%	/	0%	34*	55*
O=C(CSc1nnc(C2COc3ccccc3O2)o1)N1CCCC1 (centres undefined)	1%	-20%	6%	-2%	47*	52*
O=C(OCc1nnc(-c2ccccc2)o1)c1cc(=O)c2ccccc2o1	-12%	1%	-8%	7%	26*	36
COc1ccc(-c2nn(-c3ccccc3)cc2C(=O)NC2CCCCC2C)cc1 (centres undefined)	/	-3%	-1%	/	/	/
COc1ccc(C2=Nc3ccc(OC(F)(F)F)cc3NC(c3cccnc3)=N2)cc1	/	-3%	/	/	/	/
Cc1ccc(-c2nc3cc(C(C)C)ccc3o2)cc1NC(=O)c1cccs1	/	1%	/	/	/	/
